Compound activity: PubChem, several laboratories
Compounds with a hit are over-represented: about 2.5% of the library has one in this group of screens.
TWEAK-Fn14 inh = inhibitors of TWEAK-Fn14 signaling, primary screen, luciferase reporter cells, uHTS. 360,000 tested, 2% active. inhibition, % at 10 µM. TWEAK-stimulated Fn14 reporter cells, luciferase luminescence, 8 h. AID 1159606, 2016; in the data active = inhibition above about 50%
EWS-Fli inh = EWS/Fli-driven NR0B1 reporter inhibitors, primary screen, A673 cells, NR0B1 luciferase, luminescence, MLPCN library. 350,000 tested, 0.67% active. viability-normalised. inhibition, % at 12.6 µM. AID 651661, 2012;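 active = mean inhibition of at least 50% after viability correction, with every replicate also passing that limit; inconclusive = mean reaches 50% but only one of two replicates passes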;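 note: firefly luciferase signal divided by Alamar Blue viability fluorescence both relative to DMSO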
LGR2 antag = inhibitors of bursicon-induced LGR2 CRE-luciferase signal, primary screen, cell-based, HEK293, CRE-luciferase reporter, bursicon stimulation. bursicon-stimulated, 4 h. 380,000 tested, 0.35% active. inhibition, % at 9.99 µM;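 active = drop in luminescence signal, shown as inhibition above about 50% in the replicate tests, limit read from the data, passing the limit was not always enough; inconclusive = probably only some replicates passing the limit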;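 note: agonist challenge used bursicon conditioned medium at about half maximal strength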
TROY NFkB inh = inhibitors of TROY-driven NF-kB signaling, primary screen, Q293 LMP1-TROYcd cells, NF-kB luciferase, uHTS | Q293 LMP1-TROYcd NF-kB luciferase reporter, 4 h | inhibition, % at 10 µM | 360,000 tested, 0.98% active | AID 1347056, 2019;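 active = compounds whose plate-normalised and pattern-corrected inhibition of the luciferase reporter signal at the single screening dose is 50% or more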
EBV LMP1 NFkB = EBV LMP1-driven NF-kappaB luciferase reporter inhibitors, primary screen, cell-based, luminescence, single point; inhibition, % at 12.5 µM; 350,000 tested, 0.69% active; LMP1-induced NF-kappaB luciferase reporter cells; in the data active = inhibition above about 41%; inconclusive = no clear call, values can overlap the other calls;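 note: 0% = neutral control wells and 100% = reference inhibitor control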
* = called active by the depositor; ? = inconclusive; · = no result given.

SMILES | TWEAK-Fn14 inh | EWS-Fli inh | LGR2 antag | TROY NFkB inh | EBV LMP1 NFkB
COc1ccc(N=C(C)C2C(=O)c3ccccc3C2=O)cc1 | 64* | · | · | 16 | ·
CCN1CCN(CCCNC(=O)c2ccc(/C=C3/Sc4ccccc4N(Cc4ccccc4F)C3=O)cc2)CC1 | 7 | 10 | 21 | 60* | 0
Cc1occc1C(=O)Nc1sccc1C(N)=O | 15 | -21 | 5 | -15 | -1
CNc1ncnc2c1ncn2[C@@H]1O[C@H](CO)[C@@H](O)[C@H]1O | -44 | -1 | 0 | 10 | 55*
COc1ccc(N(CC(=O)NCCSCc2ccccc2C)S(=O)(=O)c2ccccc2)cc1 | 27 | · | 14 | 76* | 0
COc1ccc2c3c([nH]c2c1)[C@H](CO)N(C(=O)c1ccc(F)cc1)CC31CN(S(=O)(=O)c2cccs2)C1 | · | 4 | -7 | · | ·
OCc1cccc[n+]1Cc1ccccc1 | -1 | 6 | · | 60* | 3
CC(=O)N1[C@H](CO)[C@H](c2ccc(C3=CCCC3)cc2)[C@@H]1CNC(=O)CC1CC1 | · | 3 | 15 | · | ·
COc1cccc(C(=O)N2C[C@@H]3[C@H](c4ccccc42)[C@@H](CO)N3C(=O)c2ccccc2)c1 | · | -7 | 6 | · | ·
Nc1nc(SCC(=O)C23CC4CC(CC(C4)C2)C3)n[nH]1 | 72* | · | · | · | 4
C=CCn1c(C)cc(C(=O)CN2NS(=O)(=O)c3ccccc3C2=O)c1C | 40 | 45 | -95 | 69* | -27
CCOC(=O)c1ccc(Nc2nc(C)cc(C)n2)cc1 | 8 | -59 | -19 | -54 | -4
O=C(CCl)N(Cc1ccccc1)c1ccccc1 | 24 | 73* | 15 | -27 | 1
Nc1ccn(C2OC(CO)C(O)C2O)c(=O)n1 (configuration not stated) | -95 | 39 | · | -10 | ·
NC1=NS(=O)(=O)NC1c1cccc(Cl)c1 (configuration not stated) | 82* | · | -3 | 1 | 3
O=c1c2[nH]c3cccc(Cl)c3c2ncn1CCN1CCCCC1 | -5 | · | -21 | -6 | -2
COc1cccc(-c2ccc3c(c2)[C@@H]2[C@@H](CCN2Cc2ccccc2OC)[C@@H](CO)N3)c1 | · | 5 | -11 | · | ·
CCCNC(=O)[C@H]1[C@H](CO)[C@H]2Cn3c(ccc(-c4ccncc4)c3=O)[C@@H]1N2Cc1ccccc1F | · | -6 | 1 | · | ·
O=c1oc(-c2ccc(O)c(O)c2)cc2cccc(O)c12 | -52 | 49 | -89 | -58 | -43
COc1ccc(C2=NN(C(=O)CSC3=NN4CCCC(=O)N=C4S3)C(c3cccc(OC)c3OC)C2)cc1 (configuration not stated) | 11 | 0 | · | 16 | 77*
C[C@@H]1CN([C@H](C)CO)C(=O)Cc2cc(NS(C)(=O)=O)ccc2O[C@@H]1CN(C)S(=O)(=O)c1cn(C)cn1 | · | -2 | -3 | · | ·
O=C(NCC1CCOCC1)c1ccc(OC2CCN(Cc3ccccn3)CC2)cc1 | 2 | 0 | 3 | 2 | 58*
O=C(COc1cccc2ccccc12)NNC(=O)C1CCCO1 (configuration not stated) | 7 | · | 3 | -9 | -5
CCOc1ccc(C(=O)Nc2cccc(C)n2)cc1 | 63* | · | · | 15 | 17
CCCCCn1c(NC(=O)c2ccco2)c(S(=O)(=O)c2ccc(C)cc2)c2nc3ccccc3nc21 | 67* | · | · | 65* | 9
SMILES | TWEAK-Fn14 inh | EWS-Fli inh | LGR2 antag | TROY NFkB inh | EBV LMP1 NFkB
CCOc1cc(/C=N\NC(=O)c2ccc(NC(=O)C(C)(C)C)cc2)ccc1OC(=O)c1ccc(C)cc1 | -57 | · | · | 4 | -2
COc1ccccc1CN(Cc1nc2ccccc2c(=O)[nH]1)S(=O)(=O)c1ccc2ccccc2c1 | 55* | · | ? | 47 | 10
O=C(COC(=O)CCN1C(=O)/C(=C\C=C\c2ccccc2)SC1=S)Nc1cc(F)ccc1F | 55* | 34 | 0 | 25 | 18
C[C@]12CCC3C(CC[C@H]4CC(O)CC[C@]34C)C1CC/C2=N/NC(=O)c1ccncc1 (some centres not stated) | -24 | 53* | 7 | 17 | 11
Cc1ccc(-c2nnc(SCC(=O)Nc3ccc4c(c3)oc3ccccc34)n2C)c(Cl)c1 | 67* | · | · | 22 | 8
CO[C@H]1CN(C)C(=O)c2cc(NC(=O)c3ccccc3F)ccc2OC[C@@H](C)NC[C@@H]1C | · | 7 | -4 | · | ·
O=C(C[C@@H]1C[C@H]2c3cc(NC(=O)c4ccc5c(c4)OCO5)ccc3O[C@H]2[C@H](CO)O1)NCc1ccc(Oc2ccccc2)cc1 | · | 6 | 22 | · | ·
O=C(O)CCc1c(C(=O)O)[nH]c2ccccc12 | 69* | · | -7 | · | 6
COc1ccc(-c2cc3nc(-c4ccccc4)cc(N4CCCC(O)C4)n3n2)cc1 (configuration not stated) | 38 | 11 | 24 | 12 | 62*
Cc1cc(C)nc(SCC(=O)c2cc3ccccc3oc2=O)n1 | -4 | · | · | 0 | 19
O=C(C[C@@H]1CC[C@@H]2[C@H](COC[C@@H](O)CN2C(=O)c2ccccn2)O1)NC1CCC1 | · | · | -1 | · | ·
O=C(C[C@@H]1CC[C@@H]2[C@H](COC[C@H](O)CN2Cc2ccc(F)cc2)O1)N1CCc2ccccc2C1 | · | -39 | -48 | · | ·
COc1cccc(-n2nc(C#N)c(Cl)cc2=O)c1 | 29 | 58* | 103* | 83* | 12
CCCC(=O)C1=C(O)C(C(=O)OC)C(C)(C)CC1=Nc1ccc(C)cc1 (configuration not stated) | -4 | -4 | 7 | 1 | 3
COc1ccc(C(=O)Nc2ccc3c(c2)C(=O)c2ccccc2C3=O)cc1OC | -29 | · | -13 | -45 | 10
C[C@@H]1CN([C@@H](C)CO)C(=O)c2cc(NC(=O)Nc3ccc4c(c3)OCO4)ccc2O[C@@H](C)CCCCO[C@@H]1CN(C)S(=O)(=O)c1cn(C)cn1 | · | -56 | 15 | · | ·
CN(CC(=O)Nc1ccc(N2CCOCC2)cc1)Cc1c(O)ccc2ccccc12 | 34 | 0 | 39 | 50* | -1
Cc1cc(NC(=O)c2ccc(S(=O)(=O)N3CCc4ccccc43)cc2)no1 | 8 | -2 | · | 7 | -3
C[C@H](CO)N1C[C@H](C)[C@@H](CN(C)Cc2ccc(C(=O)Nc3ccccc3N)cc2)Oc2ccc(NC(=O)Cn3cnnn3)cc2C1=O | · | 9 | 13 | · | ·
NC(=S)Cc1nc2n(n1)Cc1ccccc1-2 | 21 | · | 2 | -3 | 3
CCOc1ccc(Br)cc1C1=CC(=O)C[C@H](c2ccc(OC)cc2)C1 | 1 | 57* | 24 | 16 | 2
O=C(c1cc2sccc2n1Cc1ccc(F)cc1)N1CCN(c2nc3ccccc3s2)CC1 | 65* | · | · | 30 | 27
Cc1ccc(C)c(NC(=S)NC(NC(=O)/C=C/c2ccccc2)C(Cl)(Cl)Cl)c1 (configuration not stated) | 55* | · | · | 30 | 13
Cc1ncoc1C(=O)Nc1ncc([N+](=O)[O-])s1 | 50* | 12 | -17 | 1 | 23
